# Test results from PubChem BioAssay (NCI).
# Compounds without any hit were thinned out: in the full panel of roughly 83,000, 20% have a hit.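 Values shown are percent growth following 48 h exposure of cells in 96-well plates to a single concentration of compound; below 10 was considered active.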 Active and inactive are the calls of the source.
# Test system: SNB-19 CNS
# Experiment: NCI-60 one-dose screen, 48 h (100 = growth as untreated, 0 = no growth, -100 = all killed)
# Conditions: 10 µM unless noted
# Method: Growth inhibition of the SNB-19 human tumor cell line is measured as a screen for anti-cancer activity. Cells are grown in 96 well plates and exposed to the test compound for 48 hours. Compounds are tested at a single concentration, which is 10^-5 M for most compounds. The reported endpoint is percent growth (GI% or GIPRCNT), where numbers from 0 - 100% represent growth inhibition, and numbers from -100% - 0 represent cell death. For example, a value of 40 represents 60% growth inhibition. A value of 0 means no net growth occurred over the course of the experiment. A value of -40 indicates 40% of cells at the beginning of the experiment died by the end of the experiment. A value of -100 means all cells are dead at the end of the experiment.
# NCI-60 Human Tumor Cell Lines Screen was performed using the standard one-dose NCI protocol, which is described in more detail at https://dtp.cancer.gov/discovery_development/nci-60/default.htm.
# Compounds with GIPRCNT values below 10 were considered active. Activity score was based on GIPRCNT using the following formula: […]
# Score is 0 for GIPRCNT values of 100 or above, 50 for GIPRCNT values of 0, and 100 for GIPRCNT values of -100.
row,SMILES,growth
1,C/C=C/C/C=C/[C@H](C)C[C@H](O)[C@@H]1C[C@@H]2O[C@H]2/C=C/[C@@H]2OC(C)(C)O[C@H]2/C=C/C[C@H](C)CC(=O)O1,62.2% (inactive)
2,c1ccc(-c2cn3ccnc3c(-c3ccc4ncn(C5CCCCC5)c4c3)n2)cc1,77.1% (inactive)
3,CCCC(=O)NNc1[nH]c(-c2ccc(OC)cc2)cc1C(=O)OCC,108% (inactive)
4,Clc1ccc(N/N=C(\c2ccccc2)c2ccccn2)nc1,24.4% (inactive)
5,O=C(CN1C(=O)NC(c2ccccc2)(c2ccccc2)C1=O)c1ccc(N2CCCC2)cc1,90.7% (inactive)
6,COc1cc2ncnc(Nc3ccc4c(cnn4C(=O)Nc4ccccc4)c3)c2cc1OC,95.4% (inactive)
7,COc1cccc(NC(=O)NCCNc2nccc(-c3c(-c4ccc(F)cc4)nc4sccn34)n2)c1,86.3% (inactive)
8,Cc1nc2ccccc2c(=O)n1-c1cccc(OCc2cn(-c3cccc(O)c3)nn2)c1,91.2% (inactive)
9,CCCCCCC(C)N(CC(C)(C)O)C(=O)c1ccc([N+](=O)[O-])cc1 (stereo not given),95.4% (inactive)
10,CC(C)(C)C(=O)CCCCCCCC/C=C/CCCC(O)c1ccco1 (stereo not given),109% (inactive)
11,Cc1ccc(S(=O)(=O)NC(CCC(=O)Nc2ccccc2)C(=O)Nc2ccccc2)cc1 (stereo not given),-3.81% (active)
12,O=P(OCCCl)(OCCCl)C(O)c1ccccc1Cl (stereo not given),107% (inactive)
13,O=C(Nn1cnc2ccccc21)N1CCCC1,110% (inactive)
14,O=C(/C=C\c1ccccc1Cl)c1ccccc1,94.9% (inactive)
15,CCOC(=O)C1C(=O)C(=O)N(C(C)C)C1C(=O)OCC (stereo not given),97.3% (inactive)
16,COC(=O)C1CC(=O)N(C(=O)Nc2ccc(Cl)cc2Cl)C1 (stereo not given),102% (inactive)
17,NCCCOc1cc(Cl)ccc1NC(=O)c1cc2ccccc2cc1OCCCN,34% (inactive)
18,COc1cccc(-c2cc(-c3cc4ccccc4oc3=O)nc(N)n2)c1,106% (inactive)
19,CC(C)OC(=O)c1ccc2n1CCCc1cnc(Nc3ccccc3)nc1-2,89% (inactive)
20,Clc1ccc(N/N=C(/c2ccccc2)c2ccccn2)nc1,60.1% (inactive)

row,SMILES,growth
1,Cc1nc2c(nnn2-c2ccccc2)c2nc(-c3ccccc3)oc(=O)c12,104% (inactive)
2,O=C(O)/C(Br)=C/c1c[nH]c2ccc(Br)cc12,126% (inactive)
3,CCCCCSc1ccc2nc(NC(=O)OCCC)sc2c1,40.9% (inactive)
4,N#CCCCCCCCCCCC#N,109% (inactive)
5,CN(C)CCOC(=O)C(C)(C)C,99.4% (inactive)
6,c1ccc(C(=NNc2nc3ccccc3o2)c2ccccn2)nc1,24.5% (inactive)
7,CC(=O)N(N=O)c1ccc([N+](=O)[O-])cc1Cl,58.6% (inactive)
8,COc1cc2ncnc(-n3ncc4cc(NC(=O)Nc5ccc(Cl)c(Cl)c5)ccc43)c2cc1OC,10.4% (inactive)
9,CCC(C)C1NC(=O)C(CC(C)C)NC(=O)C(C)NC(=O)C(C(C)C)NC(=O)C(CCCCN)NC(=O)C(CC(C)C)NC(=O)C(C(C)C)NC(=O)[C@H](C)NC(=O)C(C(C)CC)NC(=O)C(CCCN=C(N)N)NC(=O)C(CCCCN)NC(=O)C(CCCN=C(N)N)NC(=O)C(CCCCN)NC(=O)C([C@H](C)CC)NC(=O)C(CCCCN)NC1=O (stereo not given in full),17.4% (inactive)
10,CC(Br)c1nc2ccccc2cc1C(N)=O (stereo not given),105% (inactive)
11,CCOC(=O)CCCCCCCCC(=O)OCC,103% (inactive)
12,O=C1Nc2c(c(=O)n(-c3ccccc3)c3ccccc23)C(c2ccc(Cl)cc2)N1 (stereo not given),60.4% (inactive)
13,COc1cc2ncnc(-n3ncc4cc(NC(=O)Nc5ccc(Cl)c(C)c5)ccc43)c2cc1OC,109% (inactive)
14,C/C=C(/C)C(=O)OC1C=C(CO)C(=O)C(OC(=O)C2(C)OC2C)C1C(C)C (stereo not given),12.1% (inactive)
15,O=C(O)COc1ccc([N+](=O)[O-])cc1Cl,107% (inactive)
16,O=C(O)c1occ(Cl)c1Cl,109% (inactive)
17,COc1cccc(CNC(=O)c2cccc(C3CC(=O)c4c(cc(OC)c(OC)c4OC)O3)c2)c1 (stereo not given),51.2% (inactive)
18,CC(=O)Nc1nc(C)c(C(=O)NNC(=O)Nc2ccccc2)s1,93.9% (inactive)
19,CCCC[N+](C)(N)CCCC,104% (inactive)
20,Oc1ccccc1\C=N/N=C/C=C/c1ccccc1,93.9% (inactive)
